Hit rate of the full screen: of about 39,000 compounds, about 1,500 (3.8%) were called active. For the sample, actives were picked, then their nearest neighbours and some compounds at random.
system: HSkMC (human skeletal muscle cells); experiment: cytotoxicity call (relative viability < 0.9); conditions: 10 µM

| Structure (SMILES) | cytotoxicity call |
| --- | --- |
| C[C@@H]1CN([C@@H](C)CO)C(=O)c2cccc(NS(C)(=O)=O)c2O[C@@H]1CN(C)S(=O)(=O)c1cccs1 | inactive |
| C[C@H](CO)N1C[C@H](C)[C@@H](CN(C)C(=O)Nc2ccccc2)Oc2ccc(NC(=O)CCCCCC(=O)Nc3ccccc3N)cc2C1=O | inactive |
| COc1ccc(CN(C)C[C@H]2Oc3ccc(NC(=O)C4CC4)cc3CC(=O)N([C@@H](C)CO)C[C@@H]2C)cc1 | inactive |
| COc1ccc(NC(=O)Nc2ccc3c(c2)C(=O)N([C@@H](C)CO)C[C@H](C)[C@@H](CN(C)C(=O)Cc2ccccc2)OCCCC[C@@H](C)O3)cc1 | inactive |
| C[C@H](CO)N1C[C@H](C)[C@@H](CN(C)Cc2ccc(Cl)c(Cl)c2)OCCCC[C@H](C)Oc2ccc(NC(=O)Nc3ccc4c(c3)OCO4)cc2C1=O | active |
| C[C@@H]1CN([C@H](C)CO)C(=O)c2cc(C#Cc3ccccc3F)cnc2O[C@H]1CN(C)S(=O)(=O)c1ccccc1F | inactive |
| C[C@H](CO)N1C[C@H](C)[C@@H](CN(C)C(=O)Nc2ccc3c(c2)OCO3)Oc2c(NC(=O)Nc3ccc(C(F)(F)F)cc3)cccc2C1=O | active |
| C[C@@H]1CN([C@H](C)CO)C(=O)c2cc(NC(=O)NC3CCCCC3)ccc2O[C@@H](C)CCCCO[C@@H]1CN(C)Cc1ccc2c(c1)OCO2 | inactive |
| Cc1noc(C)c1S(=O)(=O)Nc1cccc2c1O[C@H](CN(C)CC1CC1)[C@H](C)CN([C@H](C)CO)C2=O | inactive |
| COc1ccc(NC(=O)N(C)C[C@H]2Oc3ccc(NS(=O)(=O)c4c(C)noc4C)cc3CC(=O)N([C@H](C)CO)C[C@H]2C)cc1 | inactive |
| C[C@@H]1CN([C@@H](C)CO)C(=O)c2cccc(NC(=O)C3CC3)c2O[C@@H]1CN(C)Cc1ccc(-c2ccccc2)cc1 | inactive |
| CCCCCCc1nc(CCCc2cc3c(c(CCCCCC)n2)[Si](C(C)C)(C(C)C)O[C@H]3c2ccccc2)cc2c1[Si](C(C)C)(C(C)C)O[C@H]2c1ccccc1 | inactive |
| C[C@@H]1CN([C@H](C)CO)C(=O)c2cccc(NC(=O)Nc3ccc(F)cc3)c2O[C@H]1CN(C)C(=O)Nc1cccc2ccccc12 | inactive |
| COc1ccc(S(=O)(=O)Nc2ccc3c(c2)C(=O)N([C@@H](C)CO)C[C@@H](C)[C@H](CN(C)Cc2ccc(-c4ccccc4)cc2)O3)cc1 | active |
| C[C@H](CO)N1C[C@H](C)[C@@H](CN(C)C(=O)Nc2cccc3ccccc23)OCCCC[C@H](C)Oc2ccc(NC(=O)Nc3ccc(C(F)(F)F)cc3)cc2C1=O | inactive |
| C[C@@H]1CN([C@H](C)CO)C(=O)c2c(c3ccccc3n2C)-c2ccccc2CO[C@H]1CN(C)C(=O)Nc1ccc(-c2ccccc2)cc1 | inactive |
| CC(C)CC#Cc1cnc2c(c1)C(=O)N([C@@H](C)CO)C[C@@H](C)[C@@H](CN(C)S(=O)(=O)c1cn(C)cn1)O2 | inactive |
| C[C@H]1CN([C@@H](C)CO)C(=O)Cc2cc(NC(=O)Nc3ccc4c(c3)OCO4)ccc2O[C@@H]1CN(C)Cc1ccc(C(F)(F)F)cc1 | inactive |
| C[C@@H]1CN([C@@H](C)CO)C(=O)c2cc(NS(=O)(=O)c3ccc(Cl)cc3)ccc2O[C@@H](C)CCCCO[C@H]1CN(C)S(=O)(=O)c1ccc(F)cc1 | inactive |

| Structure (SMILES) | cytotoxicity call |
| --- | --- |
| C[C@H](CO)N1C[C@H](C)[C@H](CN(C)Cc2ccc(Cl)c(Cl)c2)Oc2c(NC(=O)Nc3ccc(C(F)(F)F)cc3)cccc2C1=O | inactive |
| COc1ccc2c3c(n(c2c1)C)[C@@H](CO)N(Cc1ccccc1)C[C@]13CCN(CC1)C(=O)Nc1cccc(c1)F | inactive |
| c1cncc(-c2nc3ccc4ccccc4c3c3c2CCCC3)c1 | inactive |
| CCOC(=O)C1=CC(OC(CC)CC)C(NC(C)=O)C(N)C1.O=P(O)(O)O (configuration not stated) | inactive |
| Cc1ccc(S(=O)(=O)Nc2ccc3c(c2)CC(=O)N([C@@H](C)CO)C[C@H](C)[C@@H](CN(C)Cc2ccc(Cl)c(Cl)c2)O3)cc1 | active |
| C[C@@H]1CCCCO[C@@H](CN(C)S(C)(=O)=O)[C@@H](C)CN([C@@H](C)CO)C(=O)c2cc(NS(=O)(=O)c3ccccc3)ccc2O1 | inactive |
| Cc1cc(C)nc(SCC(=O)NN)n1 | inactive |
| O=C(N[C@@H](c1ccc(-c2ccccc2)cc1)c1cnccn1)C1CCN(Cc2ccc(Oc3ccccc3)cc2)CC1 | inactive |
| Cc1noc(C)c1NC(=O)Nc1cccc2c1O[C@@H](CN(C)Cc1ccc(Oc3ccccc3)cc1)[C@@H](C)CN([C@H](C)CO)C2=O | inactive |
| C[C@H](O)C1=C[C@]2(CC[C@@H]3C(C(=O)O)=CO[C@@H](O[C@@H]4O[C@H](CO)[C@@H](O)[C@H](O)[C@H]4O)[C@@H]32)OC1=O | inactive |
| COc1ccc(S(=O)(=O)N(C)C[C@H]2OCCCC[C@H](C)Oc3ccc(NC(=O)Nc4ccc(C(F)(F)F)cc4)cc3C(=O)N([C@@H](C)CO)C[C@@H]2C)cc1 | inactive |
| C[C@H]1CCCCO[C@@H](CN(C)C(=O)Nc2ccc3c(c2)OCO3)[C@@H](C)CN([C@@H](C)CO)C(=O)c2cc(NS(=O)(=O)c3cccs3)ccc2O1 | inactive |
| Cc1ccc(S(=O)(=O)N(C)C[C@H]2OCCCC[C@@H](C)Oc3ccc(NS(C)(=O)=O)cc3C(=O)N([C@H](C)CO)C[C@@H]2C)cc1 | inactive |
| C#CC1(OC(C)=O)CCC2C3CCC4=CC(OC(C)=O)CCC4C3CCC21C (configuration not stated) | inactive |
| Cc1noc(C)c1S(=O)(=O)Nc1ccc2c(c1)CC(=O)N([C@@H](C)CO)C[C@H](C)[C@H](CN(C)S(C)(=O)=O)O2 | inactive |
| C[C@@H]1CCCCO[C@@H](CN(C)Cc2ccccc2)[C@H](C)CN([C@@H](C)CO)C(=O)c2cc(NC(=O)c3ccncc3)ccc2O1 | inactive |
| C[C@@H]1CN([C@H](C)CO)C(=O)Cc2cc(NC(=O)Nc3ccccc3)ccc2O[C@@H]1CN(C)Cc1ccc(-c2ccccc2)cc1 | active |
| O=C(Oc1ccccc1C(=O)O)c1ccccc1O | inactive |
| COc1ccc(NC(=O)Nc2ccc3c(c2)CC(=O)N([C@H](C)CO)C[C@@H](C)[C@@H](CN(C)Cc2ccc(Cl)c(Cl)c2)O3)cc1 | active |

| Structure (SMILES) | cytotoxicity call |
| --- | --- |
| COc1ccc(S(=O)(=O)N(C)C[C@@H]2Oc3ccc(NS(=O)(=O)c4ccc(F)cc4)cc3C(=O)N([C@@H](C)CO)C[C@@H]2C)cc1 | inactive |
| COc1cccc(S(=O)(=O)Nc2ccc3c(c2)[C@@H]2C[C@H](CC(=O)N4CCCCC4)O[C@H](CO)[C@@H]2O3)c1 | inactive |
| O=C(C[C@@H]1C=C[C@H](NC(=O)Nc2ccc3c(c2)OCO3)[C@H](CO)O1)NCCCN1CCOCC1 | inactive |
| COc1ccc(NC(=O)N(C)C[C@@H]2OCCCC[C@H](C)Oc3ccc(NS(=O)(=O)c4ccc(F)cc4)cc3C(=O)N([C@H](C)CO)C[C@H]2C)cc1 | inactive |
| COc1ccc(S(=O)(=O)N(C)C[C@@H]2Oc3ccc(NC(=O)CCCN(C)C)cc3CC(=O)N([C@@H](C)CO)C[C@@H]2C)cc1 | inactive |
| C[C@H](CO)N1C[C@H](C)[C@@H](CN(C)S(=O)(=O)c2cn(C)cn2)OCc2cn(nn2)CCCC1=O | inactive |
| CCNC(=O)C[C@@H]1C=C[C@H](NC(=O)C2CCOCC2)[C@@H](CO)O1 | inactive |
| C[C@H](CO)N1C[C@H](C)[C@H](CN(C)CC2CCCCC2)OCCCC[C@H](C)Oc2ccc(NC(=O)Nc3cccc4ccccc34)cc2C1=O | active |
| COc1ccc(NC(=O)N(C)C[C@H]2OCCCC[C@H](C)Oc3ccc(NC(=O)Nc4ccc5c(c4)OCO5)cc3C(=O)N([C@@H](C)CO)C[C@@H]2C)cc1 | inactive |
| C[C@@H]1CN([C@H](C)CO)S(=O)(=O)c2ccc(-c3ccc(C(=O)N(C)C)cc3)cc2O[C@H]1CN(C)C(=O)C1CC1 | inactive |
| C[C@@H]1CN([C@H](C)CO)C(=O)c2ccccc2-c2ccccc2CO[C@@H]1CN(C)Cc1ccc(Cl)c(Cl)c1 | inactive |
| C[C@@H]1CN([C@H](C)CO)C(=O)c2cccc(NC(=O)Nc3cccc4ccccc34)c2O[C@@H]1CN(C)S(=O)(=O)c1ccc(F)cc1 | inactive |
| CCCn1c(=O)[nH]c2nc(-c3ccc(S(=O)(=O)N4CCN(c5ccc(Cl)cc5)CC4)cc3)[nH]c2c1=O | active |
| C[C@H](O)C#Cc1ccc2c(c1)O[C@@H](CN(C)C(=O)Cc1ccccn1)[C@H](C)CN([C@H](C)CO)S2(=O)=O | inactive |
| CC(/C=C/C(=O)NO)=C\c1ccccc1OCc1cn(C[C@@H]2CCCN2S(=O)(=O)c2ccc(C)cc2)nn1 | inactive |
| O=C(C[C@H]1CC[C@@H]2[C@H](COC[C@@H](O)CN2S(=O)(=O)c2cccc(F)c2)O1)NCCCN1CCOCC1 | inactive |
| C[C@H]1CN([C@@H](C)CO)C(=O)c2cc(C#CC3(O)CCCC3)cnc2O[C@H]1CN(C)C(=O)C1CCCCC1 | inactive |
| CCC[C@@H](O)C#Cc1cnc2c(c1)C(=O)N([C@H](C)CO)C[C@H](C)[C@H](CN(C)Cc1ccc3c(c1)OCO3)O2 | inactive |
| Cc1cc(CO)c(O)c(CO)c1 | inactive |

Source: the antibiotic and cytotoxicity screens of Wong et al. (2023)
